Screening data from PubChem.
In the library only some 4.8% were active in any assay of this set; here they are far more common.
ssDAF12 agonist: activates DAF-12 receptor from parasite S. stercoralis; HEK293 ssDAF-12/GRIP1 lit1-tk-luc reporter, luminescence; % of 3 µM dafachronic acid response; AID 652126; activation, % at 6.8 µM; 370,000 tested, 1% active;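 active = activation above the mean over all tested compounds plus 3 SD, cut at about 0.9% in these data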;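 note: 0% = DMSO-only wells and 100% = 3 µM delta7-dafachronic acid wells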
DAX1 inh-1: DAX1 (NR0B1) inhibition, primary screen | HEK293T StAR-luciferase reporter, SF-1/DAX-1 repression relief | inhibition, % at 6.8 µM | 370,000 tested, 1.1% active | AID 652010;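 active = inhibition above the mean over all tested compounds plus 3 SD, cut at about 3.6% in these data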;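 note: 0% = DAX-1 cells with DMSO and 100% = cells lacking DAX-1 with DMSO; higher inhibition means more luminescence from relief of DAX-1 repression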
SMARCA2 act: SMARCA2 function activation, primary screen; MG213 cells, MMTV-luciferase reporter, dexamethasone, overnight; activation, % at 9.1 µM; 370,000 tested, 1% active; in the data active = activation above about 7.8%;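 note: 0% = vehicle wells and 100% = reference activator wells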
hcDAF-12 act: activates DAF-12 receptor from parasite H. contortus; AID 652067; 370,000 tested, 1.4% active; HEK293 hcDAF-12 lit1-tk-luc reporter, luminescence; 0% DMSO, 100% Δ7-dafachronic acid; activation, % at 6.8 µM;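 active = activation above the mean of all tested compounds plus 3 SD, cut at about 5.5% in these data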;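 note: 100% = response to 3 µM Δ7-dafachronic acid high control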
DAX1 inh-2: inhibitors of human orphan nuclear receptor DAX1 (NR0B1); 340,000 tested, 0.99% active; P51843; inhibition, % at 6.75 µM; AID 504766; HEK293 Gal4-DAX1 luciferase reporter, luminescence;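 active = inhibition above the mean over all tested compounds plus 3 SD, cut at about 4.2% in these data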;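 note: 0% = DAX1-transfected cells with DMSO and 100% = empty-vector control cells with DMSO; inhibition shows as a rise in luminescence from relieved DAX1 repression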
Target sequence (P51843 207-470 limits assumed): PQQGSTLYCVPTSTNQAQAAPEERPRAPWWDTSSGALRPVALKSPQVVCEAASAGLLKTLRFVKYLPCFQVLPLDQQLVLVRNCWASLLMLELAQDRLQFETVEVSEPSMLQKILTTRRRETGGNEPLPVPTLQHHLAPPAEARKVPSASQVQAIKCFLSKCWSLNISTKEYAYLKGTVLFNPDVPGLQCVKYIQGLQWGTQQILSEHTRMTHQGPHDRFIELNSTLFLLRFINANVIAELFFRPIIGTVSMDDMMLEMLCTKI
hgDAF12 agonist: activates the H. glycines DAF-12 receptor ligand-binding domain; HEK293 GAL4-hgDAF12 UAS-luciferase reporter, agonist luminescence; normalized to butyrate control; activation, % at 6.8 µM; 370,000 tested, 1.8% active;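 active = activation above a cutoff set at the mean of all screened compounds plus 3 SD, cut at about 10% in these data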;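 note: 0% = DMSO wells and 100% = sodium butyrate wells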
* marks the source's active call; other numbers are inactive results; x = no result shown.

SMILES	ssDAF12 agonist	DAX1 inh-1	SMARCA2 act	hcDAF-12 act	DAX1 inh-2	hgDAF12 agonist
CCCC(=O)N1CCC1(C)C(=O)Nc1ccc2nccnc2c1 (stereo unspecified)	-1	-1	-1	-1	x	11*
O=C(CSc1nc2sc3c(c2c(=O)n1-c1ccc(Cl)cc1)CCCC3)c1ccccc1Cl	-1	0	-3	2	x	-1
CN=C1S/C(=C/c2cn(CC(=O)OC)c3ccccc23)C(=O)N1C	1.7*	-1	-1	3	2	2
COc1ccccc1N1CCN(C(=O)CCC(=O)O)CC1	-1	1	0	-2	5.5*	1
COc1ccc(NC(=O)[C@@H]2CCCN2S(=O)(=O)c2cccc3cccnc23)cc1	-1	0	1	-2	0	-1
C=CCNC(=O)CN(C(=O)Cc1cccc(OC(F)(F)F)c1)c1cccc(Br)c1	-1	0	0	-3	x	-1
COc1ccc(C(C#N)=C2C=CC(=NO)C=C2)cc1	1.3*	-1	-5	-2	-1	-1
NNC(=O)CNc1ccccc1Cl	1.0*	0	-4	0	2	0
O=C(NCCc1ccccc1Cl)[C@@H]1CCCN1C(=O)[C@@H](NC(=O)N1CCOCC1)c1ccccc1	-1	1	-4	-1	x	3
O=C(CC1Oc2ccccc2NC1=O)NCc1ccccc1 (stereo unspecified)	-1	0	-2	0	1	-3
CC(=O)N=c1sc2cc(C)ccc2n1C	-2	-1	-3	-2	-2	-4
Cc1cc(CN(C)C(=O)CCc2nnc(Cc3cccc(C(F)(F)F)c3)o2)on1	0	1	7	2	3	6
O=C(NCC1CCCO1)c1cccc2ccccc12 (stereo unspecified)	0	0	0	-2	2	3
Clc1cccc(-c2ccc(-c3nc4ccccn4c3NCc3ccccc3)cc2)c1	1.8*	1	3	2	0	7
O=C1NC(=Nc2ccccc2)c2c1cccc2[N+](=O)[O-]	1.3*	0	-3	0	-2	2
O=c1cc(-c2ccccc2)oc2ccc(Cl)cc12	-1	3.9*	3	3	3	8
CC(N=Cc1c(O)c2ccccc2oc1=O)C(=O)O (stereo unspecified)	-1	0	1	0	0	11*
Cc1ccc([N+](=O)[O-])c(OCc2ncc(Cl)n2C)c1	1.1*	0	2	5	0	4
Cn1c(-c2ccc(F)cc2)cnc1SCC(=O)N1CCCCC1	0	2	4	3	1	12*
CCCCSc1nnc(-c2ccccc2N)c(=O)[nH]1	0	1	8	5.9*	0	11*
COc1ccc(NC(=O)CSc2nc3c([nH]c4ccccc43)c(=O)n2C)c(OC)c1	0.9*	1	-1	5	1	1
CCOc1ccc(Oc2cc(NC(=O)c3ccco3)cc([N+](=O)[O-])c2)cc1	-2	-2	-4	-2	-1	1
Cc1ccc(S(=O)(=O)N2CCCC2C(c2ccccc2O)c2cn(C)c3ccccc23)cc1 (stereo unspecified)	-2	-1	-5	-1	x	-4
Cc1nc2c(-c3ccc(F)cc3)cnn2c(N)c1-c1ccccc1	-3	-2	-7	-7	-1	-15
Cc1cc(NC(=O)C(C)SCC(=O)OCC(=O)N(C)c2ccccc2)no1 (stereo unspecified)	-1	1	-2	-1	4.6*	2
SMILES	ssDAF12 agonist	DAX1 inh-1	SMARCA2 act	hcDAF-12 act	DAX1 inh-2	hgDAF12 agonist
O=C(CNC(=O)c1ccncc1)N/N=C/c1ccc(Br)cc1	-1	0	-2	-2	6.5*	-1
O=C(CCc1nnc(CCCc2ccccc2)o1)NCCN1CCOC1=O	-1	1	-3	0	3	-1
C/C(CCc1ccc2c(c1)OCO2)=N\NC(=O)c1ccccc1	2.5*	0	3	2	0	11*
COc1ccc2c3c([nH]c2c1)[C@]1(NCC3)C(=O)N(C)c2ccc(Cl)cc21	1	-1	0	2	x	2
O=C(c1cccs1)N1CCc2ccccc2C1	-1	1	1	1	0	3
c1ccc(-c2ccc3ncccc3n2)cc1	0	3.7*	0	2	x	8
N/C(=N\OC(=O)c1ccc([N+](=O)[O-])cc1Cl)c1ccccn1	1.1*	0	1	6.1*	-7	9
FC(F)(F)c1cccc(N2CCN(C(=S)Nc3nccc4ccccc34)CC2)c1	-1	x	x	5	x	3
COc1ccc2oc(C(=O)OC/C(O)=C(\C#N)c3nc4ccccc4[nH]3)c(C)c2c1	-1	0	-2	1	1	-2
CCn1c(=O)c(C(=O)NNC(=O)c2ccccc2)c(O)c2ccccc21	0	0	2	-1	1	4
O=C(OCC#CCSc1nnc(-c2cc3ccccc3cc2O)o1)c1ccc(F)cc1	-1	x	x	1	x	5
Cc1ccc(C)c(N(C)C(=O)COc2cc(=O)n(C)c3ccccc23)c1	-1	1	4	-2	4.8*	-3
CCCC#Cc1ccc(CC[C@H]2O[C@H]3CC[C@@H](CO)O[C@H]3C[C@H]2NC(=O)CN2CCOCC2)cc1	-1	0	-1	1	x	-2
COc1cccc(CNC(=O)[C@H]2CCCN2C(=O)[C@H]2CCCN2C(=O)c2cccs2)c1	-1	-1	-8	2	x	-1
COC(=O)C(CN)CN1C(=O)c2ccccc2C1=O (stereo unspecified)	-1	0	-1	-2	x	0
CNc1ncnc(Sc2nc(N)nc3nc[nH]c23)c1[N+](=O)[O-]	-1	-3	-2	-2	-1	6
Cc1nc2cc(NC(=O)c3ccc(Br)s3)ccc2s1	0	3	1	1	-2	11*
N#Cc1ccc(NC(=S)/N=C(\N)c2ccccc2)cc1	0	-1	-1	2	x	8
COc1cccc(OCc2cc(C(=O)N3CCCC3c3ccccn3)no2)c1 (stereo unspecified)	0	3	1	1	0	12*
O=Cc1cnc(N2CCCCC2)s1	0	1	4	-1	7.1*	1
CC(C)C(=O)Nc1nnc(COc2ccc(Cl)cc2)s1	-1	0	-5	0	3	-1
Nc1nccc(-c2cccs2)n1	-2	0	3	1	-1	-1
